# Screening results from PubChem BioAssay.
# SARS PLpro yeast = qHTS of Yeast-based Assay for SARS-CoV PLP; AID 485353, 2010; 330,000 tested, 0.19% active; S. cerevisiae expressing SARS-CoV PLpro, growth rescue; Potency, µM (titrated, usually from 32.9 µM), without a hit: at the highest dose activity, positive = growth rescue, hits mostly activators; calls by dose curve; further: 0% is about no effect; nearly all actives have a fitted effect of over 55% in size
# Pf growth 48h = Primary qHTS for delayed death inhibitors of the malarial parasite plastid, 48 hour incubation | P. falciparum luciferase growth in erythrocytes, 48 h | Potency, µM (series often up to 28.7 µM), for the others: at the highest dose activity change, negative = inhibition, usual class: inhibitors | 310,000 tested, 5.9% active | AID 504832, 2011; further: on the % scale 0 is the no-effect control and ±100 the full control effect
#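 Compounds are pin-transferred into medium, infected erythrocytes (2% hematocrit, 0.1% parasitemia final) are added, and plates sit one parasite generation at 37 C in 5% CO2. Detection reagent is then added and luminescence measured.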
# Pf growth 96h = Primary qHTS for delayed death inhibitors of the malarial parasite plastid, 96 hour incubation; P. falciparum luciferase reporter growth, 96 h; Potency, µM (top dose mostly 28.7 µM), for the others: at the highest dose activity change, negative = inhibition, usual class: inhibitors; 320,000 tested, 6.9% active; further: on the % scale 0 is the no-effect control and ±100 the full control effect
#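 Plates of compound plus infected erythrocytes (2% hematocrit, 0.05% parasitemia final) incubate 96 hours, 37 C, 5% CO2. Detection reagent added; reduced luminescence from the parasites' luciferase reporter flags inhibition.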
# RE007 growth inh = qHTS Assay for Inhibitors of the HIV-1 protein Vpr; S. pombe RE007 Vpr strain, BacTiter-Glo ATP luminescence, 24 h; Potency, µM (series often up to 92.2 µM), for inactives: top-dose activity change, negative = less growth, actives largely listed as inhibitors; 360,000 tested, 0.21% active; AID 651644, 2012; active means well fitted falling curve with a large enough effect; inconclusive means small, poorly fitted or top-dose-only effect; inactive means no such curve, though single readings can be large or run the other way; further: on the % scale 0 is the no-effect control and ±100 the full control effect; nearly all actives have a fitted effect of over 50% in size
#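 Fission yeast RE007 carrying one integrated HIV-1 vpr copy, seeded at OD 0.01 in PMG+AL medium with 23 nL pinned compound. Grown 24 h at 30 degrees; viability read by BacTiter-Glo luminescence after 5 min.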
# NS1 function inh = qHTS Assay for Inhibitors of Influenza NS1 Protein Function. 270,000 tested, 0.4% active. AID 2326, 2010. Potency, µM (titrated, usually from 46.1 µM), inactives show at the top dose activity, positive = more growth; calls by dose curve; further: actives are rising curves; nearly all actives have a fitted effect of over 50% in size
#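 OD600 was taken as the measure of yeast growth restored by compound in an NS1-expressing S. cerevisiae strain. Cells had been washed out of glucose medium and diluted 1:100 into galactose -URA medium, pH 6.0.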
# * = called active by the depositor; ? = inconclusive; nt = no result given; ! = not active in a repeat; [ ] = another dose, or the depositor's remark. The list is not random: actives were taken first. Their share in the collection is about 9.5%. Unless noted, the call rests on the fitted dose curve; in most records, active means well fitted inhibition curve with a large enough effect; inconclusive means small, poorly fitted or top-dose-only effect, or another doubt; inactive means no such curve, though single readings can be large or run the other way. Potency means the concentration at half of the fitted maximal effect.
SMILES,SARS PLpro yeast,Pf growth 48h,Pf growth 96h,RE007 growth inh,NS1 function inh
NC(=O)NOCc1ccccc1F,0%,24%,?,14%,1%
CC(=O)Oc1c(C)c2c3c(c1OC(C)=O)[C@@H](C)CC[C@@H]3[C@@H](C)C[C@H]2C=C(C)C,0%,12µM*,?,-2%,nt
COc1ccc(OC)c(CN2C(=O)CN(S(C)(=O)=O)CC2(C)C(=O)Nc2c(C)cccc2C)c1 (configuration not stated),nt,nt,nt,0%,nt
O=C(CCN1CCN(c2ccccc2F)CC1)Nc1ccc2c(c1)OCO2,-2%,-5%,3.3µM*,-2%,-4%
Cc1ccc(S(=O)(=O)N2CCC3(CC2)OCCN3S(=O)(=O)c2c(C)cc(C)cc2C)cc1,5%,10µM*,?,0%,nt
Cc1cc(C(=O)CSc2cccc[n+]2[O-])c(C)n1-c1ccc(Br)cc1,-1%,17%,6.6µM*,nt,nt
COc1cc(C(=O)c2c(C)c(CCC#N)n3ccccc23)cc(OC)c1OC,-2%,9.3µM*,-19%,-13%,7%
CC(C)(C)OC(=O)N1CCC(NC(=O)c2ncn(Cc3ccccc3)c2C(=O)NC2CCN(C(=O)OC(C)(C)C)CC2)CC1,0%,5.2µM*,?,2%,nt
COc1cc(CN2CCN(C(=O)c3ccc(-c4ccccc4)cc3)CC2)cc(OC)c1OC,0%,14%,-4%,2%,0%
CN(Cc1nc(-c2ccc(Cl)cc2)no1)C(=O)c1ccc2c(c1)OCO2,-16%,5%,-17%,35%,nt
COc1ccc(/C=C/c2onc(C)c2S(=O)(=O)N2CCC(C(=O)N3CCCCCC3)CC2)cc1,6%,4.1µM*,?,10%,14%
Cc1c(NC(=O)COc2ccc(C(C)C)cc2)c(=O)n(-c2ccccc2)n1C,0%,13%,13µM*,-9%,-2%
Cc1ccc(CN(C)C(=O)COc2ccc(S(=O)(=O)N3CCCC3)cc2[N+](=O)[O-])c(C)c1,4%,12µM*,?,-1%,nt
COc1ccc(Cl)cc1NCC(=O)Nc1ccc(OC)c(S(=O)(=O)N2CCCCC2)c1,0%,9.3µM*,?,5%,nt
Cc1ccc(N2C3=C(C(=O)CC(C)(C)C3)C(c3cn(C)nc3C)C3=C2CC(C)(C)CC3=O)cc1,nt,nt,nt,-4%,nt
COc1ccccc1N1CCN(Cc2ccccc2)CC1,8%,?,-4%,-21%,2%
COc1ccc(CNC(=O)C2CCCN(S(=O)(=O)c3ccc(-n4cnnn4)cc3)C2)cc1 (configuration not stated),5%,-5%,4%,6%,2%
Cc1ccc(CNC(=O)[C@H](C)[C@H]2C[C@]2(C)[C@H](NC(=O)OCc2ccccc2)c2ccccc2)o1,-8%,?,?,7%,27%
CC(C)N(Cc1ccccc1)C(=O)COC(=O)/C=C/c1cnc2ccccc2n1,1%,12%,44%,5%,3%
c1ccc(C2(N3CCCC3)CCCCC2)cc1,nt,15µM*,13µM*,nt,nt
CCc1ccccc1N(C(=O)CCC(=O)Nc1cc(C)on1)C(C(=O)NC1CCCC1)c1ccco1 (configuration not stated),-3%,9.3µM*,27%,10%,-15%
COCC(C)N1C(=O)Cc2c1nc(N)c1c(N)nc(N3CCN(c4ccccc4F)CC3)c(C#N)c21 (configuration not stated),-2%,5.9µM*,1.3µM*,22%,nt
N=C(N)C(N=Nc1ccccc1)C(=N)N (configuration not stated),nt,nt,nt,nt,-4%
CCNC(=S)Nc1ccc(Cl)c(C(F)(F)F)c1,2%,1%,0%,nt,-41%
O=C(c1cc2sccc2n1Cc1ccc(F)cc1)N1CCCc2ccccc21,-14%,9.3µM*,?,-1%,13%
SMILES,SARS PLpro yeast,Pf growth 48h,Pf growth 96h,RE007 growth inh,NS1 function inh
COc1ccc(CNC(=S)NCc2ccc(OC)cc2)cc1,0%,7%,0%,-6%,2%
COc1cccc(N2CCN(CC(=O)Nc3ccccc3C(=O)NCc3ccccc3)CC2)c1,-1%,9.3µM*,?,-5%,nt
OCCC1CN(CCCc2ccccc2)CCN1CCc1ccccc1 (configuration not stated),-1%,?,10µM*,0%,9%
COc1ccc(OCCN2CCC(C(=O)NC(c3ccsc3)c3ccccc3C)CC2)cc1 (configuration not stated),nt,nt,nt,0%,nt
O=C(Nc1ccc([N+](=O)[O-])cc1Br)c1cc2ccccc2nc1Cl,0%,0.19µM*,0.33µM*,3%,-5%
COc1ccc(S(=O)(=O)Nc2ccc(C)cc2)cc1N(C)S(=O)(=O)c1ccc(Cl)cc1,-17%,2.9µM*,-12%,4%,?
CCC(Sc1nc2cc(OC)c(OC)cc2c(=O)n1CCc1ccc(OC)c(OC)c1)C(=O)NCCOC (configuration not stated),-5%,?,0%,5%,nt
O=C(Cc1ccc(F)cc1)NC(Cc1c[nH]c2ccccc12)C(=O)O (configuration not stated),0%,0%,4%,18%,?
Cc1ccc(NC(=O)CSCc2cc(=O)n3ccsc3n2)cc1,11%,9%,?,-2%,0%
CCOC(=O)COc1cc(Br)c(C2NC(=O)NC(C)=C2C(C)=O)cc1OCC (configuration not stated),0%[6.58 µM],nt,9.3µM*,-4%,6%
COc1ccc(OC)c(CN2C(=O)c3ccccc3C2c2nnnn2C(C)C)c1 (configuration not stated),nt,nt,nt,-13%,nt
COc1cc(C2CC(=O)C3=C(C2)Nc2ncnn2C3c2cccs2)cc(OC)c1OC (configuration not stated),0%,-28%,?,3%,1%
c1ccc(CN2CCN(c3nc(-c4ccccn4)nc4ccccc34)CC2)cc1,6%,1.7µM*,-99%,14%,-56%
CCOC(=O)Nc1ccc2c(c1)N(C(=O)OCCN(C)C)c1ccccc1CC2,-3%,-10%,1.5µM*!,11%,-2%
O=C(O)CNC(=O)c1ccccc1O,nt,nt,nt,nt,8%
O=C(O)COc1ccc(CCNS(=O)(=O)c2ccccc2)s1,nt,2%,-4%,nt,nt
CCOc1ccc(N(C)S(=O)(=O)c2ccc3[nH]cc(C(=O)NCC4CCCO4)c(=O)c3c2)cc1 (configuration not stated),1%,13µM*,?,4%,-18%
CCC(=O)NC(/C=C/c1ccccc1)c1cc([N+](=O)[O-])c2cccnc2c1O (configuration not stated),2.2µM*,9%,-5%,nt,-1%
Cc1ccc(NC(=O)CCCCCN2C(=O)[C@@H]3Cc4ccccc4CN3C2=O)cc1,1%,-11%,?,12%,-22%
CCc1ccc2c(c1)C(c1ccc(N3CCOCC3)cc1)=NNC(c1ccncc1)=N2,-2%,?,-6%,-22%,1%
COc1ccc(NC(=O)C(C)N=C2NS(=O)(=O)c3ccccc32)cc1S(N)(=O)=O (configuration not stated),0%,-5%,9%,-4%,nt
COc1ccccc1C1=Nn2c(nnc2C2CCCCC2)SC1,-13%,?,5%,12%,-40%
O=C(COc1ccc2ccc(=O)oc2c1)Nc1cccc(S(=O)(=O)N2CCCCC2)c1,-5%,12µM*,4.7µM*,6%,nt
CC(=O)c1ccc(N2CCN(S(=O)(=O)c3cn(C)c(C)n3)CC2)cc1,1%,?,5%,3%,3%
